Only some compounds are listed: those with a hit (about 2.6% of all), similar ones and a draw of the others.
Platelet DG rel = platelet dense granule release activity | inhibition, %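 (compounds screened at 7.5 µM in platelet-rich plasma)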 | 0.22% of 300,000 active | human platelet-rich plasma, SFLLRN dense granule ATP release, luminescence;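 active = mean replicate score, as percent of positive control, at or above 50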
ABHD5 PLIN5 PPI = inhibitors of human ABHD5-perilipin-5 interaction. Split G. princeps luciferase complementation, luminescence, 4 h. inhibition, % at 4 µM. Q00G26+Q8WTS1. 0.78% of 360,000 active. AID 602281;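 active = inhibition above the mean inhibition across every tested compound plus 3 SD, cut at about 22% in these data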;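 also: 0% = DMSO only wells and the 100% control is not disclosed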
Rce1 inhib = blocks yeast Ras-converting enzyme; AID 2563; 0.27% of 290,000 active; Q03530; calls only; yeast membranes, quenched prenylated peptide cleavage fluorescence;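 active = fall in fluorescence gain of 50% or more versus controls, with final raw signal at or below 3038400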;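 also: plate controls were neutral control wells for no effect and wells lacking membranes for full effect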
PfM18AAP inh-1 = blocks P. falciparum M18 aspartyl aminopeptidase; inhibition, % at 7.35 µM; 1.2% of 290,000 active; recombinant PfM18AAP, H-Glu-NHMec fluorogenic cleavage;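 active = inhibition above the campaign mean inhibition over all tested compounds plus 3 SD, cut at about 28% in these data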;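 also: 0% = plate median of test compound wells and 100% = 2 mM ZnCl2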
Exocytosis inh = blocks lytic granule exocytosis; TALL-104 LAMP-1 surface exposure, flow cytometry; cells stimulated with thapsigargin and PMA; inhibition, % at 10 µM; 0.66% of 360,000 active;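 active = inhibition above about 55%, limit read from the data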
PfM18AAP inh-2 = confirmation of Plasmodium falciparum M18 aspartyl aminopeptidase inhibitors; recombinant PfM18AAP, H-Glu-NHMec fluorogenic cleavage; inhibition, % at 7.35 µM; 28% of 2,400 active; shares compounds with PfM18AAP inh-1;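 active = mean inhibition over replicate wells above the hit cutoff set for the earlier primary screen, cut at about 29% in these data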;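 also: 0% = median of test compound wells and 100% = 2 mM ZnCl2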
CTSL1 counter = Cathepsin L (human) inhibition, confirmation; shares compounds with PfM18AAP inh-1; purified cathepsin L1, Z-Leu-Arg-MCA fluorescence; inhibition, % at 5.96 µM; 2,400 tested, under 10 active;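 active = average inhibition across replicates above the hit cutoff set in the earlier primary screen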;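 also: 0% = median of test compound wells and 100% = Z-Phe-Ala-diazomethylketone 1 µM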
Target sequence (P07711 whole entry, looked up): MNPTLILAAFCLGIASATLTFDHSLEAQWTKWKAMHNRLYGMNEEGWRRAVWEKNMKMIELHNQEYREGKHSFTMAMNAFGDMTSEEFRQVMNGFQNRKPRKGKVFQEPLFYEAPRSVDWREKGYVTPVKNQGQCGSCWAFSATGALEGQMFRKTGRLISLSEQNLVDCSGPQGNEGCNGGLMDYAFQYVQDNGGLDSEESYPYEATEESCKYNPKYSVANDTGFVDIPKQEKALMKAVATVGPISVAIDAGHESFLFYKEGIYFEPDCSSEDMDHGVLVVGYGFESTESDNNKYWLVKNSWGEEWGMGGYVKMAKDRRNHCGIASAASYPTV
The depositor's hits bear a star; i = inactive; ? = inconclusive; nt = no result given.

SMILES	Platelet DG rel	ABHD5 PLIN5 PPI	Rce1 inhib	PfM18AAP inh-1	Exocytosis inh	PfM18AAP inh-2	CTSL1 counter
COc1cc(C2C(C(=O)c3cccs3)=C(O)C(=O)N2c2cc(C)on2)ccc1O (configuration not stated)	3	-9	i	55*	-2	-47	-3
O=C(O)c1ccc(O)c(O)c1	1	-1	nt	79*	5	65*	-6
O=C(Nc1ccccc1C(=O)O)c1ncn[nH]1	1	3	i	77*	-1	58*	-1
O=c1nc(N/N=C/c2c[nH]c3ccccc23)cn[nH]1	46	3	nt	40*	-2	1	-3
CCCc1cc(=O)n2[nH]c(-c3ccccc3)cc2n1	-2	-1	i	-2	-2	nt	nt
CCNc1nc(NCC)nc(Nn2cnnc2)n1	11	6	i	32*	1	26	3
Cc1ccc(NC(=O)c2noc3c2CCc2ccccc2-3)cc1	-1	-9	i	-9	0	nt	nt
COc1cc(/C=N/N=C(\N)c2nonc2N)ccc1O	?	2	i	11	0	nt	nt
N#C/C(=C/c1ccc(O)c(O)c1)C(=O)NCc1ccc(Cl)cc1	-1	9	i	38*	-14	5	0
O=C(Nc1ccc(F)c(Cl)c1)Nn1cnnc1	-5	12	i	76*	-2	60*	-1
O=S(=O)(Nn1cnnc1)c1ccccc1Cl	-14	4	i	36*	0	43*	0
C/C(=N\Nc1ccc([N+](=O)[O-])cc1)c1ccc(N2CCOCC2)cc1	6	-1	i	24	7	nt	nt
O=C(O)c1cccc(NC(=O)c2cccc(S(=O)(=O)N3CCc4ccccc43)c2)c1	-5	9	i	0	-2	nt	nt
CC1CN(CC(=O)Nc2ccccc2Sc2ccccc2)CC(C)O1 (configuration not stated)	15	6	i	-1	0	nt	nt
Cc1ccc2nc(CSc3nnc(-c4ccco4)o3)cc(=O)n2c1	1	14	i	2	0	nt	nt
Cc1ccc(O)c(N=CC2=C(O)c3ccccc3C2=O)c1	20	-15	i	71*	2	-15	5
O=C(NCCCN1CCOCC1)c1sc2cc(Cl)ccc2c1Cl	-1	5	i	6	-2	nt	nt
S=c1[nH]c(-c2ccccc2)cn1/N=C/c1cccs1	2	-7	i	47*	0	39*	3
CCOc1ccc(C(=O)Nc2ccc(S(=O)(=O)N3C[C@@H]4C[C@@H](C3)c3cccc(=O)n3C4)cc2)cc1	nt	-1	nt	nt	-2	nt	nt
CC1=C(C(=O)O)N2C(=O)C(NC(=O)c3ccccc3Cl)C2SC1 (configuration not stated)	3	-8	i	34*	-5	-7	-1
Nc1c(/C=C2/C=CC(=O)C(O)=C2)c(=O)nc2sc(CC(=O)N3CCCC3)nn12	16	1	i	63*	0	43*	-2
Fc1ccccc1/C=N/n1cc(-c2ccccc2)[nH]c1=S	-13	-5	i	46*	-2	41*	0
CC(OC(=O)c1cc2sccc2n1C)C(=O)NCCc1ccccc1 (configuration not stated)	-5	1	i	4	2	nt	nt
COc1cccc(-c2c(C(=O)N/N=C/c3cccs3)nnn2-c2nonc2N)c1	6	2	i	1	4	nt	nt
COc1cccc(NC(=O)N2CCCC2C(=O)NCc2ccccc2F)c1 (configuration not stated)	1	0	i	5	-2	nt	nt
Cc1cc(C)c2c(=O)n(CC(=O)Nc3ccc(Br)c(C)c3)sc2n1	6	7	nt	60*	48	41*	0
CC(C)(C)c1ccc(O)c(N)c1	-4	nt	i	46*	nt	76*	-3
O=C(CNC(=O)c1cccc(Br)c1)N/N=C/c1cccnc1	4	1	i	-9	-2	nt	nt
Cc1nc2cc(C(F)(F)F)ccc2n1CCNc1nc(-c2ccc(F)cc2)cs1	-4	-8	i	10	0	nt	nt
